The values that follow come from ChEMBL document CHEMBL3988442, “University of Dundee, Small-Polar-MMV Screening Library” (2021).

In all, about 48,000 compounds went through this assay and about 13,000 (27%) showed an effect of 50% or more. The list shows a part of the results.

The assay deals with Wolbachia pipientis. As to the kind of experiment: Anti-Wolbachia Cell-Based Screen. The class given is functional. Details: scale not given: in the data most compounds retested in dose-response had high values. The conditions noted are these: 5 µM.
Turning to `Cc1ccc(CNCc2cc(Br)c3c(c2)OCO3)cc1`, the “Percent Effect” value is listed as -32.56%.
Take `O=C(Nc1ccnc(OC2CCOC2)c1)c1ccccc1Cl` (centres undefined): the “Percent Effect” value was 70.82%.
`COC(=O)N1CCCC(NC(=O)NCc2cccc(C)n2)C1` (centres undefined): the “Percent Effect” value is recorded as -5.43%.
With `Cc1cccc(N2CCN(C(=O)c3c(C)nn(C)c3C)CC2)c1C`, the “Percent Effect” value is listed as 34.44%.
For `CCc1ccccc1CN1CCN(Cc2ncc[nH]2)[C@H]2CS(=O)(=O)C[C@H]21`, the “Percent Effect” value is recorded as 21.76%.
As for `Cc1ncc(CN(C)C(=O)Nc2cccc(N3CCNC3=O)c2)s1`, the “Percent Effect” value is reported as -6.99%.
As to `Cc1ccc2[nH]c(=O)c(CN(C)Cc3cc(C4CC4)[nH]n3)cc2c1`, the “Percent Effect” value was -5.439%.
For the compound `COC1CCN(C(=O)c2ccccc2NCc2cccnc2)CC1`, the “Percent Effect” value was determined as 112.6%.
With `Cc1ccc(-n2ccc3nc(N4CCCC4)ncc3c2=O)cc1C`, the “Percent Effect” value is -4.635%.
For the compound `N#Cc1cccc(N2CC3(CCN(C(=O)c4cccnc4)C3)CC2=O)c1.O=C(O)C(F)(F)F` (centres undefined), the “Percent Effect” value was 6.163%.
As to `O=C(NCc1csc2ccc(Cl)cc12)c1cc2n(n1)CCNC2`, the “Percent Effect” value was determined as 87.95%.
For `Cc1csc(N2CCN(C(=O)CCc3nccs3)CC2)n1`, the “Percent Effect” value came to 0.8841%.
`CC(NC(=O)Cc1cccs1)c1nnc2n1CCCCC2` (centres undefined): the “Percent Effect” value is recorded as -4.411%.
With `CC(C)n1cc(CN2CCCN(C(=O)c3cccn3C)CC2)cn1`, the “Percent Effect” value was 7.673%.
Consider `CC(C)(NC(=O)C1CCCN(C2CCCC2)C1)c1nnc(N)s1` (centres undefined), for which the “Percent Effect” value is -3.514%.
As to `c1ccc(-c2nnc(CN3C[C@@H]4CC[C@H](C3)N(CC3CCC3)C4)o2)cc1`, the “Percent Effect” value was 0.05664%.
Turning to `Cc1cccc(CN2CCCC3(CCC(=O)N3CCN(C)C)CC2)n1.O=C(O)C(F)(F)F.O=C(O)C(F)(F)F` (centres undefined), the “Percent Effect” value was determined as 115.9%.
For the compound `O=C(Nc1ccccc1)N1C[C@H]2C[C@H](C(=O)N3CCOCC3)[C@@H](C1)O2`, the “Percent Effect” value stood at 114.8%.
As to `Cc1noc(C)c1-c1cc(CCC2CN(CCC(N)=O)CCO2)ncn1` (centres undefined), the “Percent Effect” value was found to be 120.1%.
For `Cc1cccc(CNC(=O)C2CCC(=O)N(Cc3ccccc3F)C2)n1` (centres undefined), the “Percent Effect” value was -24.63%.
Turning to `CCN(Cc1cccc(F)c1)c1ccc2nnnn2n1`, the “Percent Effect” value is listed as 20.24%.
Regarding `CNC(=O)C(CCSC)NC(=O)c1ccc2ccccc2n1` (centres undefined), the “Percent Effect” value turned out to be 4.672%.
With `Cc1cccc(COCC2c3nnn(C)c3CCN2Cc2ccoc2)n1.O=C(O)C(F)(F)F.O=C(O)C(F)(F)F` (centres undefined) the figure was -0.8413%; with `Cn1ccnc1CN1CCN(CC(=O)NCc2cccs2)CC1`, 99.27%.
Then `CC(C)(NCC(=O)N1CCCC(C(N)=O)C1)c1ccc(Cl)cc1` (centres undefined), with 1.343%.
Turning to `Fc1cccc(-c2nnn3c2COCC(CNCc2nccs2)C3)c1.O=C(O)C(F)(F)F` (centres undefined), the “Percent Effect” value is on record as -16.94%.
`Cn1cc(NC(=O)c2ccccn2)cc(Br)c1=O`: the “Percent Effect” value is 3.766%.
For the compound `CN(Cc1ccc(C(N)=O)cc1)c1ccc(C(F)(F)F)cn1`, the “Percent Effect” value was 16.53%.
Regarding `Cc1ccc(NC2CCN(C(=O)c3cnc(C)s3)CC2)nn1`, the “Percent Effect” value is recorded as -2.09%.
`O=C(Nc1ccc(F)cc1)N1C[C@H]2C[C@H](C(=O)N3CCCC3)[C@@H](C1)O2`: the “Percent Effect” value came out at 125.2%.
Take `CN(C)CCN(Cc1ccc(Cl)cc1)C(=O)c1ccncc1`: the “Percent Effect” value was -4.798%.
With `CN(Cc1ccco1)[C@@H]1CN(Cc2cnn(C)c2)[C@@H]2CCCO[C@H]12.O=C(O)C(F)(F)F.O=C(O)C(F)(F)F` the figure was 12.06%.
For `Cn1ccnc1CN1CCCN(C(=O)c2ccc(O)nc2)CC1`, the “Percent Effect” value is recorded as 99.8%.
Consider `CCc1cnc(N)nc1NCCCN1CCCCC1CO` (centres undefined), for which the “Percent Effect” value stood at 90.38%.
Take `O=C(C1CCOCC1)N1CCCC1c1cncc(CN2CCCC2)n1` (centres undefined): the “Percent Effect” value is listed as 74.28%.
With `N[C@@H]1c2ccccc2C2(CCN(C(=O)c3cncc(Cl)c3)CC2)[C@H]1O` the figure was -1.083%.
With `O=C(NCc1nnc2n1CCCCC2)N1CCc2sccc2C1` the figure was 8.039%.
In the case of `CC(=O)N1CC[C@H](c2nc3cc(C)ccc3o2)C1`, the “Percent Effect” value is -3.722%.
Regarding `CCOc1cc(C)ccc1NC(=O)N(C)Cc1cnn(C)c1`, the “Percent Effect” value is reported as 5.553%.
With `CCc1n[nH]c(SCC(=O)N2CCc3[nH]nc(C4CCC4)c3C2)n1` the figure was -5.998%; with `Cc1ncnc2c1CCN(C(=O)c1ccncc1)CC2.O=C(O)C(F)(F)F`, -2.654%.
For `Cc1nc2ccc(CN3CC4(CCOC4)CCC3=O)cc2[nH]1` (centres undefined), the “Percent Effect” value is listed as 9.533%.
With `Fc1ccc(CN2CCOC[C@H](Oc3cccnc3)C2)cc1`, the “Percent Effect” value is 4.64%.
Then `CNS(=O)(=O)c1cccc(C(C)NCc2cccc(OC)c2)c1` (centres undefined), with 4.426%; and `CCC1(CO)CCCN(C(=O)c2cc(COc3ccccc3F)[nH]n2)C1` (centres undefined), with 110.4%.
Consider `Cn1nc(CNC(=O)CN2C(=O)CCC2=O)cc1C1CC1`, for which the “Percent Effect” value is -2.201%.
As for `N[C@H]1CN(S(=O)(=O)c2ccccc2)C[C@@H]1C1CC1`, the “Percent Effect” value is -7.486%.
Regarding `Cc1nc(-c2ccccc2)sc1C(=O)N(C1CC1)C1CC(=O)NC1=O` (centres undefined), the “Percent Effect” value was -7.701%.
With `O=C(N1CCC(O)(C(F)(F)F)C1)C1(c2ccc(Cl)cc2)CC1` (centres undefined) the figure was 16.08%.
Then `Cc1cc(C)nc(C2CCN(C(=O)CO)CC2)n1`, with 128.5%.
Then `Cc1nccn1C1CCCN(C(=O)c2ccc3cc[nH]c3c2)C1` (centres undefined), with 104%; and `Cc1cccnc1CSCCCNS(C)(=O)=O`, with -17.43%; and `COCCC(=O)N1CCCC1c1nc(O)cc(-c2ccccn2)n1` (centres undefined), with 100.3%.
Turning to `OC(COCc1ccco1)CSc1nnc2ccccn12` (centres undefined), the “Percent Effect” value is -3.086%.
Take `O=C(N[C@@H]1CCN(c2ncc(Cl)cc2Cl)C[C@H]1O)c1cnccn1`: the “Percent Effect” value is listed as -4.452%.
Regarding `c1ccc(OCCCNCCn2cccn2)cc1`, the “Percent Effect” value is on record as 7.776%.
Consider `CN(C)C(=O)CN1C[C@H]2CCN(Cc3ccccc3)CC[C@H]2S1(=O)=O.O=C(O)C(F)(F)F`, for which the “Percent Effect” value is recorded as -15.21%.
For `O=C(O)C(F)(F)F.c1cncc(COC2COC3(CCN(c4cnccn4)CC3)C2)c1` (centres undefined), the “Percent Effect” value is listed as 8.045%.
As to `CC(C)NC(=O)[C@@H]1CN(Cc2ccc3c(c2)OCO3)C[C@H]2OCC[C@H]21.O=C(O)C(F)(F)F`, the “Percent Effect” value is -18.01%.
As to `c1c(-c2nc(CN3CCOCC3)no2)nnn1CC1CCCCC1`, the “Percent Effect” value is listed as -29.06%.
Regarding `O=C1CC2(CCSC2)C(=O)N1Cc1ncc(-c2ccccc2)o1` (centres undefined), the “Percent Effect” value is reported as -14.26%.
Regarding `CCc1nc(C2CCCN(c3ncccn3)C2)no1` (centres undefined), the “Percent Effect” value was 22.68%.
As to `O=C(Cn1nc2ccccc2n1)N1CCCC(O)(CO)C1` (centres undefined), the “Percent Effect” value was found to be -10.36%.
With `CCc1nc(CN2CCCN(C(=O)c3cn[nH]c3C)CC2)cs1` the figure was 4.84%; with `COc1ccccc1CNC1(CCO)CCOCC1`, 8.279%; with `O=C(c1cc(CC2(NCC3CCCCC3)COC2)no1)N1CCCCC1`, 0.2272%.
Take `CCOc1ccc(C(=O)NCc2ccnc(N3CCN(C)CC3)c2)cn1`: the “Percent Effect” value is reported as 4.898%.
As to `O=C1NCC[C@]12CN(Cc1ccco1)C[C@H]2c1ccccc1`, the “Percent Effect” value was 13.69%.
Then `COc1ccc([C@@H]2CN(Cc3cccnc3N)C[C@H]2NC(C)=O)cc1`, with 100.4%.
Then `Cc1nc(O)cc(C2CCN(C(=O)c3ccsc3)CC2)n1`, with -4.98%; and `CC(C)CN1CC(c2nc(C3CC3)n[nH]2)CC1=O` (centres undefined), with 4.423%; and `Cc1nn(C)c(C)c1C(C)NC(=O)Nc1cccnc1N1CCCC1` (centres undefined), with 8.996%.
Turning to `CCCn1ncc(C(=O)N2CCN([C@H]3CCCC[C@@H]3O)CC2)c1C`, the “Percent Effect” value is reported as 2.84%.
For `c1nc(N2CCN(Cc3nnnn3C3CC3)CC2)c2sccc2n1`, the “Percent Effect” value was found to be -5.403%.
Regarding `COc1ccc(C(=O)NS(=O)(=O)c2ccc(CNC(C)=O)s2)cc1`, the “Percent Effect” value is listed as -0.9731%.
With `CCCn1cnc2c1CN(S(=O)(=O)Cc1ccccc1)[C@H](C(=O)OC)C2` the figure was -5.674%; with `CN(C)C(=O)c1n[nH]c2c1CN(Cc1nccs1)CC2.O=C(O)C(F)(F)F`, -9.505%; with `CCc1nccn1C1CCCN(C(=O)c2ccnc(C)n2)C1` (centres undefined), 1.971%.
With `CCn1ccnc1CNCC1CCCN1c1cc(NC)ncn1` (centres undefined), the “Percent Effect” value is given as -2.475%.
For the compound `CCNC(=O)c1ccc(N2CCCC(c3nccn3C(C)C)C2)nc1` (centres undefined), the “Percent Effect” value is recorded as -0.11%.
Then `O=C(Cc1ccon1)Nc1cncc(Br)c1O`, with -6.673%; and `COCCO[C@H]1CCN(c2ccc(C)nn2)[C@H]1Cc1cccnc1.O=C(O)C(F)(F)F.O=C(O)C(F)(F)F`, with 97.63%; and `CCC1CCCN(Cc2nc3ccccc3c(=O)[nH]2)C1` (centres undefined), with -14.75%.
Regarding `CCN(CC)c1ccc2ccc(C(=O)N(CCOC)CCOC)cn12.O=C(O)C(F)(F)F`, the “Percent Effect” value is recorded as 4.611%.
With `O=C(Cn1nc2c(cc1=O)CCCC2)NC(C(=O)O)c1ccccc1` (centres undefined) the figure was 110.7%; with `CCc1nsc(N2CCOC3(CCCC3)C2)n1`, 2.616%.
With `COCCn1cnc2ccc(NC(=O)C(C)C)cc2c1=O`, the “Percent Effect” value was found to be 110.7%.
Take `CCc1nnc(CN(CC)C(=O)CCc2scnc2C)o1`: the “Percent Effect” value was -3.701%.
In the case of `COCCN(C)C[C@H]1C[C@@H](CO)CN(C(=O)c2ccn(C)c(=O)c2)C1`, the “Percent Effect” value is given as 96.22%.
In the case of `O=C(COC1CCOC1)N(CC(F)F)c1cccc(Cl)c1` (centres undefined), the “Percent Effect” value is recorded as -1.811%.
With `Cc1cnc(C(=O)N2CCC3(CCN(Cc4ccccn4)C3=O)C2)cn1.O=C(O)C(F)(F)F` (centres undefined) the figure was 102.4%.
In the case of `O=C(NCC1CCOCC1)[C@H]1C[C@@H]2CCN(Cc3ccncc3)C[C@@H]2O1.O=C(O)C(F)(F)F.O=C(O)C(F)(F)F`, the “Percent Effect” value was 7.253%.
With `Cc1cnc(-c2nc(C3CCN(Cc4ccccc4C)CC3)no2)cn1` the figure was 126.9%; with `COc1ccc(CCNC(=O)NCC(O)c2cccc(F)c2)cc1` (centres undefined), 127.5%.
On to `Cc1cc(C(=O)N2C[C@H](c3ccccc3)[C@@H](N)C2)c2ccc(F)cc2n1`, for which the “Percent Effect” value worked out at 109.4%.
Take `CN(C)c1nccc(N2CCO[C@H]3CN(CC4CCOCC4)C[C@H]32)n1`: the “Percent Effect” value is 11.02%.
Then `CC(=O)N1CCN(c2cc(N(C)C)cnn2)CC1`, with 5.157%; and `O=C(c1ccc(=O)[nH]n1)N1CC(c2nc(Cc3ccccc3)no2)C1`, with -16.23%; and `CN1C(=O)C(C)(C)COc2cc(NS(=O)(=O)Cc3ccccc3)ccc21`, with 11.42%.
